PubChem BioAssay (NCI)
This is part of a sample that, as a whole, favours compounds with a hit. Of some 83,000 tested, about 20% had one in any assay.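 48-hour exposure, single concentration, 96-well plates; percent growth endpoint where 0 means no net growth. Active: below 10.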 Unmarked numbers belong to inactive results. Calls of active or inactive are those of the source.

These compounds were tested on RPMI-8226 leukemia (assay: NCI-60 one-dose screen, 48 h (100 = growth as untreated, 0 = no growth, -100 = all killed)). Conditions: 10 µM unless noted.
Method: Growth inhibition of the RPMI-8226 human tumor cell line is measured as a screen for anti-cancer activity. Cells are grown in 96 well plates and exposed to the test compound for 48 hours. Compounds are tested at a single concentration, which is 10^-5 M for most compounds. The reported endpoint is percent growth (GI% or GIPRCNT), where numbers from 0 - 100% represent growth inhibition, and numbers from -100% - 0 represent cell death. For example, a value of 40 represents 60% growth inhibition. A value of 0 means no net growth occurred over the course of the experiment. A value of -40 indicates 40% of cells at the beginning of the experiment died by the end of the experiment. A value of -100 means all cells are dead at the end of the experiment.
NCI-60 Human Tumor Cell Lines Screen was performed using the standard one-dose NCI protocol, which is described in more detail at https://dtp.cancer.gov/discovery_development/nci-60/default.htm.
Compounds with GIPRCNT values below 10 were considered active. Activity score was based on GIPRCNT using the following formula: […]
Score is 0 for GIPRCNT values of 100 or above, 50 for GIPRCNT values of 0, and 100 for GIPRCNT values of -100.
With `Cc1ccc(C2=Nc3c(N)ncnc3NC(c3cccc(Nc4ccnc5cc(C(F)(F)F)ccc45)c3)C2)cc1` (stereo not given) the growth was -26.6% (active). `O=c1c2ccccc2n2cnc3ccc(Cl)c1c32` was tested, and the growth was 98.6%. `COC1=CC(c2ccc[nH]2)=N/C1=C\c1[nH]c(C)c(C)c1CCC(=O)OCc1ccccc1` was tested, and the growth was -51.1% (active). In the case of `COc1cc2c(cc1OCCCN1CCN(CCCOc3cc4c(cc3OC)C(=O)N3CC(F)(F)C[C@H]3C=N4)CC1)N=C[C@@H]1CC(F)(F)CN1C2=O`, the growth is reported as 5.91% (active). Compound `Cc1cc(C(=O)Nc2ncc(Cc3cccc(C(F)(F)F)c3)s2)c2ccccc2n1` has a growth of 33.9%. Work on `COc1cc2c(c(OC)c1OC)CCC(c1cccc(C(=O)Nc3cccc(Cl)c3)c1)O2` (stereo not given) yielded a growth of 39.1%. `CC(C)=CCCC(C)c1ccc(C)c2c1OCN(CCCCCO)C2` (stereo not given) showed a growth of 76.7%. With `CCOC(=O)c1nn(-c2ccc(S(N)(=O)=O)cc2)c2nc(C)cc(=O)n12` the growth was 103%. Work on `O=C(Nc1nc2cc(C(=O)N3CCN(C(c4ccccc4)c4ccccc4)CC3)ccc2o1)c1ccc(NC2CCCCC2)c([N+](=O)[O-])c1` yielded a growth of 40.1%. In the case of `CCc1ccccc1-n1c(-c2ccc(OC)cc2)cc(-c2ccc(OC)cc2)c(C#N)c1=O`, the growth is reported as 105%. `COc1ccc(Nc2ncc(Br)c(NCCCNC(=O)c3cccs3)n2)cc1` showed a growth of 27.3%. Compound `CCn1cc(C(=O)O)c(=O)c2cc(F)c(N3CCN(CC(=O)Nc4ccc(S(=O)(=O)Nc5nccc(C)n5)cc4)C(C)C3)c(F)c21` (stereo not given) has a growth of 109%. `CN(C)c1ccc(-c2c(C#N)c(N)nn2C(=O)c2ccc(NC(=O)c3ccccn3)cc2)cc1` was tested, and the growth was 95.5%. `COc1ccc(Nc2nc(-c3cc(O)c(C)c(C)c3O)cs2)cc1` showed a growth of 33.6%. For `C#CCOC(=O)/C=C/c1cn(-c2ccccc2)nc1-c1ccc(OC)cc1`, the growth was 105%. In the case of `N#Cc1nc(-c2ccccc2)oc1S(=O)(=O)N1CCN(c2ccccc2)CC1`, the growth is reported as 63.4%. `CC(=O)N1N=C(c2ccc(Nc3nc(Nc4ccccc4)nc(Nc4ccccc4)n3)cc2)CC1c1ccccc1` (stereo not given) showed a growth of 59.9%. `CCCCCCC12CCC(=O)N1CCc1cncn12` (stereo not given) showed a growth of 94.6%. Work on `COC(=O)c1cc(N=C2NC(=O)/C(=C/C=C/c3ccccc3)S2)ccc1O` yielded a growth of 18.8%. `COC(=O)[C@]12CCC(C)(C)C[C@H]1[C@H]1/C(=N/OCCc3nn[nH]n3)C[C@@H]3[C@@]4(C)CC[C@H](OC(C)=O)C(C)(C)[C@@H]4CC[C@@]3(C)[C@]1(C)CC2` gave a growth of 22.6%. `COC12C=C/C(=C(/C(=O)OCc3ccncn3)C(=O)CCCCCCCCC3(OC)C=C/C(=C(/C(=O)OCc4ccncn4)C(=O)CCCCCCCC1)O3)O2` was tested, and the growth was -22.3% (active). For `C=CCn1c(C)nc2ccc(Nc3nc(Nc4ccc5nc(C)n(CC=C)c5c4)c4ccccc4n3)cc21`, the growth was -43.3% (active). `COc1cc2ncnc(Nc3ccc(S(=O)(=O)Nc4cc(C)on4)cc3)c2cc1OCCCN1CCN(c2ccc(F)cc2)CC1` gave a growth of 114%. In the case of `COC(=O)c1c(C)c2n(c1C)C(=O)C(c1ccccc1)=C2`, the growth is reported as 88.5%. For `COc1cc2oc(-c3cccc(NC(=O)c4ccccc4)c3)cc(=O)c2c(OC)c1OC`, the growth was 26.6%. For `O=C1c2c(c3c4ccccc4[nH]c3c3ccc4ccccc4c23)C(=O)N1CCN1CCNCC1`, the growth was -35% (active). Work on `CCOC(=O)c1ccc2c(c1)nc(-c1ccccc1)n2C1CCCCC1` yielded a growth of 63.7%. `CCO/C=N/C1=C(C#N)C(c2ccc(Cl)cc2)c2sc3c(F)cccc3c2O1` (stereo not given) was tested, and the growth was 54.2%. With `CCOC(=O)C1=C(c2ccccc2)N=C2SC=C(c3ccc(Cl)cc3)N2C1c1ccc(Br)cc1` (stereo not given) the growth was 61.8%. Work on `COc1ccc(C/C(C)=C(/c2ccc(OCCN(C)C)cc2)c2ccc(OC(=O)NCc3ccccc3)cc2)cc1` yielded a growth of 32.9%. `CN(C)S(=O)(=O)c1cccc(C(=O)Nc2nc(-c3ccc(F)c(F)c3)cs2)c1` gave a growth of 63.2%. `O=C(Nc1ccc(OS(=O)(=O)c2ccc(F)cc2)cc1)C1CCCCCC1` gave a growth of 78%. With `COC(=O)CC[C@H](C)[C@H]1CC[C@H]2[C@@H]3CC[C@@H]4CC5(CC[C@]4(C)[C@H]3CC(=O)[C@]12C)Nc1ccccc1NC5=NC(C)(C)C` (stereo not given in full) the growth was 58.4%. In the case of `CC(C)COc1nc2c(c(=O)n(C)c(=O)n2C)n1C`, the growth is reported as 110%. With `N#CSCC1CC(O)(c2ccccc2)CC(c2ccc(F)cc2)O1` (stereo not given) the growth was -22.4% (active). `CCCCCCCCCCCCCCCCOCCCOP(=O)(O)C1CCCN(O)C1=O` (stereo not given) was tested, and the growth was 10.9%. For `COc1cc2cc(NCc3cccc(Cl)c3)nc(C)c2cc1OC`, the growth was 8.04% (active). `CCCCNC(=O)Oc1ccc(/C(=C(/C)Cc2ccc(OC)cc2)c2ccc(OCCN(CC)CC)cc2)cc1` was tested, and the growth was 66.3%. `C=C1C(=O)O[C@H]2[C@H]1CC/C(Cn1cc(-c3ccccc3)nn1)=C\CC[C@@]1(C)O[C@@H]21` was tested, and the growth was -20.5% (active). `Cn1cc(-c2ccc3nc(-c4ccc(CC(=O)ONc5cc(C(C)(C)C)on5)cc4)cnc3c2)cn1` showed a growth of 45.2%.
